Experimental data reported in PubChem BioAssay (NCATS).
Records with an inconclusive call do not appear. The source made the active and inactive calls. Unless noted, the call rests on the fitted dose curve; in most records, active means well fitted curve in the direction sought with a large enough effect; inconclusive means small, poorly fitted or top-dose-only effect, or another doubt; inactive means no such curve, though single readings can be large; an effect the other way counts as inactive or inconclusive.

What was measured:
[1] = target: Cytochrome P450 1A2 (Homo sapiens) (UniProt P05177); test: p450-cyp1a2 (AID 410; calls by dose curve; further: potency means the concentration at half of the fitted maximal effect;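 on activity change, negative = inhibition: -100% = full effect of reference inhibitor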)
In short: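 Luminescent demethylation readout: Luciferin-ME (100uM, equal to Km) turned over by 20nM CYP1A2 for 60 min at room temperature after NADPH regeneration addition, following 10 min compound preincubation. Normalization used 57 uM furafylline as full inhibition.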

[2] = NFAT Signaling Pathway (AID 444; active means well fitted curve in either direction with a large enough effect, not every such curve was filed as active;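 further: carbachol stimulus at about its EC50 of 1 µM final; on the % scale 0 is the no-effect control and ±100 the full control effect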); conditions: Jurkat NFAT-bla M1, carbachol, beta-lactamase ratio, 5 h; at 17.2 µM (top of the series) unless noted
In short: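 Read-out: CCF4 FRET ratio (460 nm/530 nm) after 1 h RT dye loading, used for %activity and AC50 from titration series. Cells: Jurkat NFAT-β-lactamase/M1 line, treated with compound plus 1 uM carbachol for 5 h, 37 °C.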

[3] = Stat Signaling Pathway (AID 446; active means well fitted curve in either direction with a large enough effect, not every such curve was filed as active;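 further: ME-180 cervical cancer cells given 40 pM IL-6 alongside compound; SIE-controlled beta-lactamase reporter measured as 460/530 nm FRET emission ratio; on the % scale 0 is the no-effect control and ±100 the full control effect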)
In short: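 FRET read-out (405 nm excitation, 460/530 nm emission) of a beta-lactamase reporter under a STAT-inducible element in ME-180 cervical carcinoma cells. Cells with compound receive 40 pM IL-6 for 5 h. Values are normalised to AC90 stimulation and AC90 JAK-inhibitor controls.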

[4] = target: Glucocorticoid receptor (Homo sapiens) (UniProt P04150); test: GR-GFP Redistribution (AID 450;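 active means compounds whose dose series gives a full or clear partial fitted curve of increased nuclear translocation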; further: potency means the concentration at half of the fitted maximal effect); conditions: U2OS GR-GFP nuclear translocation, laser cytometry, 2 h
[5] = target: Glucocorticoid receptor (Homo sapiens) (UniProt P04150); test: GR-EFC Redistribution (AID 451; calls by dose curve; further: potency means the concentration at half of the fitted maximal effect); conditions: CHO-K1 GR-EFC translocation, beta-gal luminescence, 2 h
In short: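 Translocation of GR-ED fusion to nuclear EA restores b-gal, read by luminescence after 1 h room-temperature detection. Engineered CHO-K1 biosensor cells, 1,000/well, exposed 2 h at 37 C to titrations up to 46 uM final.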

[6] = target: 3',5'-cyclic-AMP phosphodiesterase 4B (Homo sapiens) (UniProt Q07343); test: qHTS Assay for Inhibitors of PDE-IV (AID 607; active means well fitted activation curve with a large enough effect in the main read-out, with a control signal flat, not every such curve was filed as active; further: % of control where 0% means no effect)
In short: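 Cell-based read-out of cAMP via a modified cyclic nucleotide-gated channel and membrane potential dye (535/590 nm) in HEK293 cells expressing PDE4 endogenously. Compounds tested up to 22.9 uM final; 100 uM RO 20-1724 reference.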

[7] = target: Guanine nucleotide-binding protein G(i) subunit alpha-1 (Homo sapiens) (UniProt P63096); test: qHTS Assay for Inhibitors of RGS12 GoLoco Motif Activity (Green Fluorophore) (AID 879);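 further: 0% = labeled peptide with Gαi1 and full inhibition = labeled peptide alone without protein; negative values mean loss of peptide binding seen as reduced polarization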
In short: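 A drop in FITC polarization marked displacement of the FITC-tagged RGS12 GoLoco peptide (10 nM) from Gαi1 (50 nM). Compounds were incubated 10 min at room temperature in Tris pH 7.5 buffer containing 150 mM NaCl, 0.1 mM GDP and 0.05% NP40; unlabeled peptide titration served as control.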

[8] = qHTS Assay for Identification of Small Molecule Antagonists for NFkB Signaling Pathway (AID 895; active means well fitted inhibition curve with a large enough effect in the signal ratio, with a control signal flat, not every such curve was filed as active; the % refers to the signal ratio; further: on the % scale 0 is the no-effect control and ±100 the full control effect)
In short: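 Beta-lactamase reporter read-out (460 and 530 nm emission ratio, 405 nm excitation, 2 hrs substrate loading RT) after 5 hr stimulation with 10 pM TNF alpha in compound-treated NFkB-bla ME-180 cells in low-serum medium.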

[9] = qHTS Assay for Identification of Small Molecule Agonists for Thrombopoietin (TPO) Signaling Pathway (AID 917); further: on the % scale 0 is the no-effect control and ±100 the full control effect
In short: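 First, Ba/F3 cells with human TPO receptor were held overnight without IL-3. Next, compounds and TPO (26 pM final) were added. After 24 hrs at 37 C, luciferase detection reagent was added and luminescence measured following 10 min at room temperature.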

[10] = target: Muscarinic acetylcholine receptor M1 (Rattus norvegicus) (UniProt P08482); test: qHTS Assay for Antagonists of Acetylcholine Muscarinic M1 Receptor: Kinetic Measurement of Intracellular Calcium Response (AID 943);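 further: Fluo-4 calcium signal as peak divided by basal fluorescence over 4 min; nearly all actives have a fitted effect of over 75% in size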
In short: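 Antagonism measured as reduction of carbachol-evoked (EC80, 100 nM final) calcium flux in rat M1-CHO cells after 10 min compound exposure. Fluo-4 signal read kinetically; ratio of maximal to basal fluorescence.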

[11] = target: Muscarinic acetylcholine receptor M1 (Rattus norvegicus) (UniProt P08482); test: qHTS Assay for Antagonists of Acetylcholine Muscarinic M1 Receptor: Measurement of IP-One Response (AID 944); further: nearly all actives have a fitted effect of over 75% in size
In short: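 IP1 accumulation measured via TR-FRET between d2-IP1 and Eu-cryptate anti-IP1 antibody after carbachol (200 nM, EC80) stimulation for 30 min; rat M1-transfected CHO cells received compound 10 min before agonist.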

[12] = target: Pyruvate kinase (Leishmania mexicana) (UniProt Q27686); test: qHTS Validation Assay for Inhibitors of Leishmania Mexicana Pyruvate Kinase (AID 945);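 further: 0% = DMSO only neutral control wells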
In short: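 Read-out: luminescence from PKLight stop/detection reagent, data normalized to DMSO. Reaction: 0.2 nM E451W LmPYK, 0.5 mM PEP, 0.1 mM ADP, pH 7.2, 1 h room temperature.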

[13] = target: Pyruvate kinase PKM (Homo sapiens) (UniProt P14618); test: qHTS Assay for Activators of Human Muscle Pyruvate Kinase (AID 954; active means well fitted curve in the direction sought with a large enough effect, not every such curve was filed as active;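 further: 0% = uninhibited enzyme and -100% = no enzyme or full thiadiazolimine inhibition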)
In short: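 ATP production by PKM2 detected via luciferase luminescence after 1 h room-temperature reaction (0.1 nM enzyme, PEP at Km 0.5 mM, ADP 0.1 mM, pH 7.2 imidazole buffer). Inhibition scaled to no-enzyme control; activation referenced to 0.3 nM enzyme wells.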

[14] = target: Alpha-galactosidase (Coffea arabica) (UniProt Q42656); test: Counterscreen for Glucocerebrosidase Inhibitors: qHTS Assay for Coffee Bean alpha-Galactosidase at pH 4.5 (AID 957);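 further: plate controls were enzyme alone for no effect and no enzyme for full effect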
In short: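 Fluorogenic qHTS at pH 4.5 (citrate buffer with Tween-20): 2 nM enzyme, 80 uM 4-MU-alpha-galactoside substrate, compound titrated 0.7 nM to 77 uM, 20 min room temperature. Glycine/NaOH stop; 4-MU read Ex 365/Em 440; Hill-equation AC50 against no-enzyme and enzyme controls.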

[15] = target: Alpha-galactosidase A (Homo sapiens) (UniProt P06280); test: Counterscreen for Glucocerebrosidase Inhibitors: qHTS Assay for Human alpha-Galactosidase at pH 4.5 (AID 992); further: 0% is about no effect
In short: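 Fluorogenic 1536-well qHTS at pH 4.5 (citrate, Tween-20): 2 nM enzyme, 80 uM 4-MU-alpha-galactoside, 20 min room temperature, NaOH/glycine stop. Titration 0.7 nM to 77 uM, data normalized to no-enzyme and full-activity controls, Hill-fitted AC50.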

[16] = target: alpha-glucosidase (Oryza sativa, rice) (UniProt Q653V4); test: Counterscreen for Glucocerebrosidase Inhibitors: qHTS Assay for Rice alpha-Glucosidase at pH 5.0 (AID 997);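 further: 0% = full activity with enzyme and -100% = basal without enzyme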
In short: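 Endpoint fluorogenic assay at pH 5.0: compounds (0.7 nM to 77 uM) titrated against 4 nM rice enzyme and 400 uM 4-MU-alpha-glucoside for 20 min at room temperature; NaOH/glycine stop, read ex 365/em 440 nm, Hill-fitted AC50.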

[17] = target: Alpha-galactosidase (Coffea arabica) (UniProt Q42656); test: Counterscreen for Glucocerebrosidase Inhibitors: qHTS Assay for Coffee Bean alpha-Galactosidase at pH 5.9 (AID 998);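 further: plate controls were uninhibited enzyme for no effect and no-enzyme basal signal for full effect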
In short: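 Fluorogenic 4-MU substrate hydrolysis, 80 uM substrate and 2 nM coffee bean alpha-galactosidase, pH 5.9 citrate buffer, 20 min at room temperature, then NaOH/glycine stop. Titration 0.7 nM–77 uM, normalized to no-enzyme and enzyme controls, AC50 via Hill equation.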

[18] = AP1 Signaling Pathway (AID 357; active means well fitted curve in either direction with a large enough effect, not every such curve was filed as active); conditions: ME-180 (cervical carcinoma) AP-1-bla reporter, EGF-induced, beta-lactamase ratio, 5 h; at 17.2 µM (top of the series) unless noted
In short: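 Beta-lactamase reporter under AP-1 response element, ME-180 background. Stimulus: EC50 EGF. Compound exposure 5 h, 37 °C. Detection: CCF4, 2.5 h RT, 460/530 nm. Values: AC50 from titration.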

[19] = target: Mitogen-activated protein kinase 10 (Mus musculus) (UniProt Q61831); test: JNK3 AlphaScreen Assay (AID 530; active means well fitted curve in either direction with a large enough effect, not every such curve was filed as active)
In short: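 qHTS titrations with 15 min compound pre-incubation before adding ATP (10 uM final). Read-out: AlphaScreen of Ser73-phosphorylated biotin-GST-cJun using HepG2 lysate JNK3 activated by IL-1β and TNFα.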

[20] = target: Cytochrome P450 3A4 (Homo sapiens) (UniProt P08684); test: qHTS Assay for Inhibitors and Substrates of Cytochrome P450 3A4 (AID 884); further: potency means the concentration at half of the fitted maximal effect; nearly all actives have a fitted effect of over 50% in size
In short: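 Luminescent readout of luciferin produced by CYP3A4 (20 nM) dealkylation of Luciferin-PPXE, 25 uM (its KM). NADPH-driven reaction ran 60 min at RT after 10 min compound preincubation; data scaled to 57 uM ketoconazole as 100% inhibition.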

[21] = target: Cytochrome P450 3A4 (Homo sapiens) (UniProt P08684); test: qHTS Assay for Activators of Cytochrome P450 3A4 (AID 885); further: nearly all actives have a fitted effect of over 65% in size
In short: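 Luminescent readout of luciferin formed from 25 uM Luciferin-PPXE (KM level) by 20 nM CYP3A4 in 200 mM KPO4, with 60 min NADPH-driven reaction at room temperature after 10 min compound exposure. Ketoconazole (57 uM) defined 100% inhibition.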

[22] = target: Cytochrome P450 2D6 (Homo sapiens) (UniProt P10635); test: qHTS Assay for Inhibitors and Substrates of Cytochrome P450 2D6 (AID 891); further: potency means the concentration at half of the fitted maximal effect; nearly all actives have a fitted effect of over 60% in size
In short: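 Luminescent read-out of luciferin formed by 5 nM human CYP2D6 demethylating 30 uM Luciferin-ME EGE (Km level) over 60 min at room temperature after NADPH regeneration addition. Data normalized to full inhibition by 1.43 uM quinidine.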

[23] = target: Cytochrome P450 2C19 (Homo sapiens) (UniProt P33261); test: qHTS Assay for Inhibitors and Substrates of Cytochrome P450 2C19 (AID 899); further: potency means the concentration at half of the fitted maximal effect; nearly all actives have a fitted effect of over 60% in size
In short: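 Reactions contain 5nM enzyme, 10uM Luciferin-H EGE (KM) and 50mM KPO4; compound preincubates 10 min at 37C, NADPH regeneration starts turnover for 60 min. Luminescence after detection reagent gives activity.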

[24] = target: Ubiquitin carboxyl-terminal hydrolase 1 (Homo sapiens) (UniProt O94782); test: Inhibitors of USP1/UAF1: Pilot qHTS (AID 504865);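 further: rhodamine fluorescence freed from ubiquitin-rhodamine substrate followed over time; top concentration of the series differs between compounds; on the % scale 0 is the no-effect control and ±100 the full control effect; nearly all actives have a fitted effect of over 35% in size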
In short: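 USP1/UAF1 complex (1nM) preincubated with compound 15 min at room temperature, then Ub-Rho substrate (150nM final) added. Fluorescence read kinetically at 480/540 nm, 6 reads every 60 seconds. Buffer: 50mM HEPES pH 7.8, 0.5mM EDTA, 0.1 mg/ml BSA, 1mM TCEP, 0.01% Tween-20.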

[25] = target: DNA dC->dU-editing enzyme APOBEC-3G (Homo sapiens) (UniProt Q9HC16); test: qHTS for inhibitors of Vif-A3G interactions: Validation (AID 588379); further: 0% is about no effect
In short: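 Yellow fluorescence (Ex 488, Em 500-530) of Vif-coexpressing HeLa A3G-eYFP cells, scanned by Acumen cytometer, reports blocked A3G degradation. Cells plated at 700/well overnight at 37 deg C before compound addition, then a further overnight compound incubation at 37 deg C.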

Sequence of Glucocorticoid receptor (Homo sapiens) (P04150 whole entry, looked up, the tested form may be a part): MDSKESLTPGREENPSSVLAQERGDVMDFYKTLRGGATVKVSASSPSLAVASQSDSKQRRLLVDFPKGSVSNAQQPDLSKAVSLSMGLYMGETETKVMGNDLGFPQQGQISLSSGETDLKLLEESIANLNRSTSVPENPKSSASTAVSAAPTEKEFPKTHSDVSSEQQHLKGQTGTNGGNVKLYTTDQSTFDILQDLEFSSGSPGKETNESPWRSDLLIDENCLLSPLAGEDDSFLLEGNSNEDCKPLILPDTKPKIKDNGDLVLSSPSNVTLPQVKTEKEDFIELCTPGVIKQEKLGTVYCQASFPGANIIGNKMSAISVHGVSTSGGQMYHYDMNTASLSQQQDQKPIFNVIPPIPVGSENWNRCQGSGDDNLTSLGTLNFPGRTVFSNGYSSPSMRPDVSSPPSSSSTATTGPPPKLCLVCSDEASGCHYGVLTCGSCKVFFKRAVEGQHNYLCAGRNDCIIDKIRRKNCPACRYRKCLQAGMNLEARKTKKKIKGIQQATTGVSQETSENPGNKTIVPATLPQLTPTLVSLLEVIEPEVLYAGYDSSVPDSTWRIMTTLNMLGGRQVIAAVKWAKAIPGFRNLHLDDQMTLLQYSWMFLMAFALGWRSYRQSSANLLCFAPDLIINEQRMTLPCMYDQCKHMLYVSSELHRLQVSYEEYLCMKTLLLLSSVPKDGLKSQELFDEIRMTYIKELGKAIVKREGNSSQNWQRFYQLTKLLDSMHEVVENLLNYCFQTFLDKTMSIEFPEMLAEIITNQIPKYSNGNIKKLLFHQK
Sequence of Cytochrome P450 1A2 (Homo sapiens) (P05177 whole entry, looked up): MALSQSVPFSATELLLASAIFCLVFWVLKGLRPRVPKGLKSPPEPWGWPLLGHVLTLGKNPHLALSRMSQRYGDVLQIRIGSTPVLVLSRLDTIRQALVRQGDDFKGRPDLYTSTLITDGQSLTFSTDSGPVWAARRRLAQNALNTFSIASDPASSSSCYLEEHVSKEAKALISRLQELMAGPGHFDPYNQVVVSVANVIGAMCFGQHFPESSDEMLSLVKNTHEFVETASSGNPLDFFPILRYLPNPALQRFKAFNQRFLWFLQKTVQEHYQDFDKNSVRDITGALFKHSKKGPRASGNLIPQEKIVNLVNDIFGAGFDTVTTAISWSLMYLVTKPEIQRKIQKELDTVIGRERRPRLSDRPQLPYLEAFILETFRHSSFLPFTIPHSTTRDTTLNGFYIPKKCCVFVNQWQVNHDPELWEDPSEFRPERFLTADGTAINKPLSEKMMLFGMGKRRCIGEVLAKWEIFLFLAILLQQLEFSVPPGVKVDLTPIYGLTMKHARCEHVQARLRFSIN
Sequence of Muscarinic acetylcholine receptor M1 (Rattus norvegicus) (P08482 whole entry, looked up): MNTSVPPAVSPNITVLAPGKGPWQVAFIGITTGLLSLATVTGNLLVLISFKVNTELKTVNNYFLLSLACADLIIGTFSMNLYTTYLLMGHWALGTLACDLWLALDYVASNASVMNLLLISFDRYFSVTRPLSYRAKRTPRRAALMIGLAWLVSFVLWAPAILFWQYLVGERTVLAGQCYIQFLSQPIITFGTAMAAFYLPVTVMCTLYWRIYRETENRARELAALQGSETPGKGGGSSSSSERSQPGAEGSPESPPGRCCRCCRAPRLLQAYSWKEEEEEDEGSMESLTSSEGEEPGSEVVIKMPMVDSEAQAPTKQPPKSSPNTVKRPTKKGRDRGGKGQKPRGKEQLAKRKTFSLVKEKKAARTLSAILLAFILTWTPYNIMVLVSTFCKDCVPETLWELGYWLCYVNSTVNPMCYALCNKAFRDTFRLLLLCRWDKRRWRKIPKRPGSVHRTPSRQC
Sequence of Alpha-galactosidase (Coffea arabica) (Q42656 whole entry, looked up): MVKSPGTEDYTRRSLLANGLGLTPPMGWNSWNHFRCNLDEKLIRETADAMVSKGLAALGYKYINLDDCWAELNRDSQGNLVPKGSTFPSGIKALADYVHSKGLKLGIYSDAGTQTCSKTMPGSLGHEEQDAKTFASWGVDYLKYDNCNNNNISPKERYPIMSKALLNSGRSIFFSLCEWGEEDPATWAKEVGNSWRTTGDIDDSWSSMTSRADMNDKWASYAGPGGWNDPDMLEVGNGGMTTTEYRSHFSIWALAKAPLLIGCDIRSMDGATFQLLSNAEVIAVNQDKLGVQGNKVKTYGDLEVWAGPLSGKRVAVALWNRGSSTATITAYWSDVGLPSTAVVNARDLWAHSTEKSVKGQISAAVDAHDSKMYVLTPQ
Sequence of Cytochrome P450 3A4 (Homo sapiens) (P08684 whole entry, looked up): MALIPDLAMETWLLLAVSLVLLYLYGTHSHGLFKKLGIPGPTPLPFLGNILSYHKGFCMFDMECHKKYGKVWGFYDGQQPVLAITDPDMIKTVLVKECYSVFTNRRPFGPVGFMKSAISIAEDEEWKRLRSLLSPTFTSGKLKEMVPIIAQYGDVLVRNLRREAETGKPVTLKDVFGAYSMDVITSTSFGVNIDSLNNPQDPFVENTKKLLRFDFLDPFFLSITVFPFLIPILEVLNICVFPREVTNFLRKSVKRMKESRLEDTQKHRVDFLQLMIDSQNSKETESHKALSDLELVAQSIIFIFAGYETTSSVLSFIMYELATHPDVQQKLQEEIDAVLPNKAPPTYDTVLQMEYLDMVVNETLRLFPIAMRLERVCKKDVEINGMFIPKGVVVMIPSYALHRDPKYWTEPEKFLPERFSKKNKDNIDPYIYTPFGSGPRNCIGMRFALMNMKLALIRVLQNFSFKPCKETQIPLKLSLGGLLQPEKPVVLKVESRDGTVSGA
Sequence of Cytochrome P450 2C19 (Homo sapiens) (P33261 whole entry, looked up): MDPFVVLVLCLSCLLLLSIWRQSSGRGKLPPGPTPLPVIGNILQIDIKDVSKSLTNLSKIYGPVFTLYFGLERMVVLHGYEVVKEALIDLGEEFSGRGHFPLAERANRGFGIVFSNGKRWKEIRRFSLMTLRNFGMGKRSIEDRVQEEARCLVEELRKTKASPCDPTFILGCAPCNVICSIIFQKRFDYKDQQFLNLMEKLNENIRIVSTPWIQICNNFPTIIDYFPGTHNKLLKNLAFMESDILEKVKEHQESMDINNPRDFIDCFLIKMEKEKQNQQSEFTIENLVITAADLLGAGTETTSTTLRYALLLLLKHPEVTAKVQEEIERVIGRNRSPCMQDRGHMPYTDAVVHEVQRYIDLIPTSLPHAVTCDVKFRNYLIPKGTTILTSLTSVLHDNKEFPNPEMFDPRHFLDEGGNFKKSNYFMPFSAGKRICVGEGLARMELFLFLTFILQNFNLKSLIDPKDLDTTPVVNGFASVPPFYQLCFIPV
Sequence of 3',5'-cyclic-AMP phosphodiesterase 4B (Homo sapiens) (Q07343 whole entry, looked up): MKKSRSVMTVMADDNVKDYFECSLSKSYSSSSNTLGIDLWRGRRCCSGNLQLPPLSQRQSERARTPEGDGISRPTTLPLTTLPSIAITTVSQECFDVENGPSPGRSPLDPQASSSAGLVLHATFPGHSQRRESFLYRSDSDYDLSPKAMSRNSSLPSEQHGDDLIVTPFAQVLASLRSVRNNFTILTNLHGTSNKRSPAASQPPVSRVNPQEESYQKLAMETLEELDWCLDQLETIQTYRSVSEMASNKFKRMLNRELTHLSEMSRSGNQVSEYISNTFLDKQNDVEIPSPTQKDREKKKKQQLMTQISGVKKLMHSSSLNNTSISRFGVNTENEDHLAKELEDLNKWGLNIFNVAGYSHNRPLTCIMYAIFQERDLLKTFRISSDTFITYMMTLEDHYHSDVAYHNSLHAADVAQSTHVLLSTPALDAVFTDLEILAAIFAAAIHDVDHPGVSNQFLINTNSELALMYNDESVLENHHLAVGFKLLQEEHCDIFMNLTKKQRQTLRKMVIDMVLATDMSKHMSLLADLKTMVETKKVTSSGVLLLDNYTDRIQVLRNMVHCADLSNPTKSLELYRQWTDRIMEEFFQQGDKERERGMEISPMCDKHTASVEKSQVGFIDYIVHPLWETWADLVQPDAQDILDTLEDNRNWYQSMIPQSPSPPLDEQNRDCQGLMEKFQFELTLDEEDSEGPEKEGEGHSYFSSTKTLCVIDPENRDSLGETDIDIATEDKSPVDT
Sequence of Pyruvate kinase (Leishmania mexicana) (Q27686 2-499 E452W): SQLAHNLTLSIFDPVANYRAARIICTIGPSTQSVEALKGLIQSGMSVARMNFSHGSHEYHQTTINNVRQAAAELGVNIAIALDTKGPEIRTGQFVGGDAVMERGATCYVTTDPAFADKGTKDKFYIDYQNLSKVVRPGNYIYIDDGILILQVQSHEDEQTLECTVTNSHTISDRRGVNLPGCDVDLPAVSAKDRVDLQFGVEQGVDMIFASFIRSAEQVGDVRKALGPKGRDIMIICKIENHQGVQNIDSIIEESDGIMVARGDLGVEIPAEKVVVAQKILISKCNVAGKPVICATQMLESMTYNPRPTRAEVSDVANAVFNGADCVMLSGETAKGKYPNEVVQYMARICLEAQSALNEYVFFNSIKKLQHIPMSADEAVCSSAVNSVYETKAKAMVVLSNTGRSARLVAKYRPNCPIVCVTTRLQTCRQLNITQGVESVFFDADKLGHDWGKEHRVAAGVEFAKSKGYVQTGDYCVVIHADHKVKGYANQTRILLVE
Sequence of Guanine nucleotide-binding protein G(i) subunit alpha-1 (Homo sapiens) (P63096 whole entry, looked up): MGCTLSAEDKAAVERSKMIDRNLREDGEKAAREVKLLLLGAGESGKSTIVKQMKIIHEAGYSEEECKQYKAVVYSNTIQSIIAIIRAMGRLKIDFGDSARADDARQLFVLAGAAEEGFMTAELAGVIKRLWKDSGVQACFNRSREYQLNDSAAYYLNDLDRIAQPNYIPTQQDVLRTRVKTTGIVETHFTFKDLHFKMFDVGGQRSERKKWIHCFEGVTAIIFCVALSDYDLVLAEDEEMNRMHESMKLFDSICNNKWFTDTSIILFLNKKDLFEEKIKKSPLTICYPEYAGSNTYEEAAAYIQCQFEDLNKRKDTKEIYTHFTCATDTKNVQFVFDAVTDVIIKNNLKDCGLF

CCN1C[C@]2(C)CC[C@@H](O)[C@]34[C@@H]5CC6[C@@H](OC)C[C@@](O)([C@H]5[C@@H]6O)[C@@H](C[C@@H]23)[C@H]14
inactive: Potency [1] | activity change, negative = inhibition [2] 6.29% [at 38 µM] | outcome [3] | Potency [4] > 46 µM | Potency [5] > 46 µM | outcome [6] | Potency [7] | Potency [8] | outcome [9] | Potency [10] | Potency [11] | Potency [12] | outcome [13] | outcome [14] | outcome [15] | outcome [16] | outcome [17]

CCOC(=O)[C@@]1(C#N)[C@@H]2C=CC(C(N)=O)=CN2[C@@H](C(N)=O)[C@@H]1c1cccc(Cl)c1
inactive: activity change, negative = inhibition [18] -3.06% | outcome [3] | Potency [4] > 20.6 µM

CCc1nc(N2CCNCC2)c(C#N)c2c1CSC(C)(C)C2
inactive: activity change, negative = inhibition [18] -1.4% | outcome [3] | Potency [4] > 20.6 µM

C[C@@H](Cc1cccc(C(F)(F)F)c1)NCCCc1ccccc1
inactive: Potency [4] > 46 µM | Potency [5] > 46 µM | outcome [19] | Potency [21] | Potency [24] | outcome [25]
active: Potency [1] 3.98 µM | Potency [20] 5.01 µM | Potency [22] 0.0126 µM | Potency [23] 1.26 µM
